Test results from PubChem BioAssay.
Calls of active or inactive are those of the source.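 The calls were made as follows: active = viability increase at or above a cutoff of the median across tested compounds plus 3 SD (cut at about 8.5% in these data, passing the limit was not always enough); inconclusive = some gains above the cutoff, reason not given; inactive = the rest.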

Assay: doxorubicin toxicity protection in MRP-1 cells – H69AR cells, CellTiter-Glo, duplicate, MRP-1 activator project, pilot screen (AID 807);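 also: compound pretreatment 18-22 h then 72 h combined with doxorubicin; 0% = doxorubicin alone and 100% = vehicle without doxorubicin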
Conditions: H69AR viability with doxorubicin, CellTiter-Glo luminescence; at 10 µM; stronger effect = higher value
In the case of `Cc1cc(Nc2ccc(F)cc2C)n2nc(C)nc2n1`, the viability increase is reported as -1.42% (inactive). For `CC(=O)c1cccc(NC(=O)Cn2cc3c(n2)CCCC3)c1`, the viability increase was -3.04% (inactive). In the case of `O=C(Nc1nc(-c2cccs2)cs1)c1ccc(S(=O)(=O)N2CCCCC2)cc1`, the viability increase is reported as -3.02% (inactive). With `Cc1cc(OCCN2CCCC2)ccc1C(C)C` the viability increase was -1.29% (inactive). In the case of `CCN1C(=O)c2ccccc2S(=O)c2ccc(C(=O)N3CCN(C(=O)c4ccco4)CC3)cc21` (stereo not given), the viability increase is reported as -2.16% (inactive). With `N#Cc1c(SCC(N)=O)nc2c(c1-c1ccc(O)cc1)CCCC2` the viability increase was -1.33% (inactive). For `COCCCN1CC23C=CC(O2)C(C(=O)O)C3C1=O` (stereo not given), the viability increase was -1.24% (inactive). With `COC(=O)C1C(O)=C(C=NCC(C)N=CC2=C(O)C(C(=O)OC)C(C)(C)CC2=O)C(=O)CC1(C)C` (stereo not given) the viability increase was -0.55% (inactive). For `CN1CCc2c(c3ccccc3n2Cc2ccccc2)C1`, the viability increase was -5.7% (inactive). For `CC(=O)c1c(C)[nH]c(C(=O)N2c3ccccc3CC2C)c1C` (stereo not given), the viability increase was -0.41% (inactive). With `Cc1ccc(-c2nn3c(C)nnc3s2)cc1NC(=O)COc1ccc(Cl)cc1` the viability increase was -1.1% (inactive). For `O=C(c1cc(-c2cccc(O)c2)on1)N1CCCCC1`, the viability increase was 0.08% (inactive). In the case of `CCOC(=O)c1oc2cc(O)ccc2c(=O)c1-c1ccccc1OC`, the viability increase is reported as -1.98% (inactive). With `COc1ccc(C(=O)c2cn[nH]c2-c2cc(Cl)ccc2O)cc1` the viability increase was -1.77% (inactive). In the case of `O=C(Nc1nnc(-c2ccc(Cl)s2)o1)C1CCCCC1`, the viability increase is reported as -4.45% (inactive). With `CN(C)c1ccc(NC(=O)c2cccc(N3C(=O)CCC3=O)c2)cc1` the viability increase was 1.36% (inactive). With `Cc1onc(-c2ccccc2Cl)c1C(=O)N1CCCCC1C(=O)O` (stereo not given) the viability increase was -1.22% (inactive). With `COc1ccc(OCC(=O)Nc2ccccc2OC)cc1` the viability increase was -4.87% (inactive). For `COC(=O)c1ccc2c(=O)n3c(nc2c1)SCC(c1ccccc1)=N3`, the viability increase was -1.81% (inactive). With `CCOC(=O)Nc1ccc2c(c1)N(C(=O)N(CC)CC)c1ccccc1CC2` the viability increase was -3.07% (inactive). For `Cc1c(C(=O)Nc2ccc(F)cc2)oc2ccc(S(=O)(=O)N3CCCC3)cc12`, the viability increase was -2.04% (inactive). For `COc1cc(OC)cc(-c2nc(-c3ccc(Br)cc3)no2)c1`, the viability increase was 1.86% (inactive). For `O=C(Nc1nnc(-c2ccccc2)o1)c1nc2ccccc2s1`, the viability increase was -3.96% (inactive). With `Cc1c(C(=O)NCc2cccnc2)oc2ccccc12` the viability increase was -3.9% (inactive). In the case of `Cc1cccn2cc(-c3ccc(F)cc3)nc12`, the viability increase is reported as -4.81% (inactive). For `O=C(NCCN1CCOCC1)c1ccc2c(c1)ncn2C1CCCC1`, the viability increase was -0.55% (inactive). For `COC(=O)CSc1nc2ccccc2nc1SCC(=O)OC`, the viability increase was -2% (inactive). With `O=C(O)c1ccccc1C(=O)NCc1ccccc1` the viability increase was 1.13% (inactive). With `CC(C)(C)SCCNS(=O)(=O)c1ccc(F)cc1` the viability increase was 0.35% (inactive). For `COC(=O)C1C(=O)c2c([nH]c(C(=O)OC3CCCCC3)c2C)CC1C` (stereo not given), the viability increase was 2.69% (inactive). In the case of `O=S(=O)(CCc1nnc(-c2ccccc2)o1)c1ccc2ccccc2c1`, the viability increase is reported as -1.86% (inactive). In the case of `O=C(Cn1cnc2c(cnn2-c2ccccc2)c1=O)c1ccc(Cl)cc1`, the viability increase is reported as 1.75% (inactive). For `O=C(c1ccc2nc(N3CCOCC3)sc2c1)N1CCN(C(=O)c2ccco2)CC1`, the viability increase was -1.45% (inactive). In the case of `O=C(CCn1c(=O)sc2ccccc21)NCc1ccccc1`, the viability increase is reported as -0.79% (inactive). With `CC1(C)Oc2ccc3ccc(=O)oc3c2/C(=C/N)C1=O` the viability increase was -4.51% (inactive). For `COc1ccc(C2N3CC4(C)CN2CC(C)(C3)C4=O)cc1OC` (stereo not given), the viability increase was -0.5% (inactive). With `O=C(NCCn1ccc2ccccc21)c1ccc2c(c1)OCO2` the viability increase was 0.1% (inactive). For `Cc1occc1C(=O)NCc1ccc2c(c1)OCO2`, the viability increase was 0.84% (inactive). In the case of `CC1(C)NC(C)(C)c2nonc2/C1=N\O`, the viability increase is reported as 0.39% (inactive). With `CCn1c(C)nc2cc(S(=O)(=O)N3CCCC3)ccc21` the viability increase was -1.11% (inactive).
